# Test results published in PubChem BioAssay.
# Values without a mark were called inactive. The rule behind the calls is not given here. Where a SMILES comes first, the peptide text is derived from it.
# Test system: Botulinum neurotoxin type F light chain protease (Clostridium botulinum)
# Test: Botulinum neurotoxin type F light chain protease inhibition, multiplex microsphere flow cytometry, validation set (AID 588459)
# Details: multiplex microsphere protease substrate cleavage assay, at 10 µM, hits give high values
row,Structure (SMILES),inhibition [%]
1,O=C(O)CCn1cnc2ccccc2c1=O,1.4
2,Clc1ccc2c(c1)[C@H]1OCC[C@H]1[C@@H](c1ccco1)N2,0.3
3,CC1CCN(CCOCCOc2ccccc2Br)CC1,1.2
4,O=C(/C=C/c1ccc(Cl)cc1)NCCc1ccccc1,-4
5,Cc1[nH]nc(-c2ccc(O)cc2O)c1Oc1ccccc1,0.6
6,Cc1nc(N)sc1C(=O)N/N=C/c1ccco1,-4.3
7,Nc1cccc(C(=O)O)c1,-0.6
8,Cc1ccc2c(ccc(=S)n2C)c1,1.7
9,Cc1ccccc1C(=O)NCC(=O)O,1.1
10,COC(=O)C1=C(C)N(C)C(=S)NC1c1ccc(Cl)cc1 (centres undefined),-0.7
11,Cc1ccc(N2C(=O)c3ccccc3C2=O)cc1C,-0.3
12,CC(C)(C)NCC(O)c1cc(O)cc(O)c1 (centres undefined),-5.4
13,CCCCOc1ccc(OCCCN2CCOCC2)cc1,-1.1
14,Cc1cc(-c2nn(-c3ccccc3F)cc2CN2CCCC(O)C2)c(C)s1 (centres undefined),3
15,CC(=O)NC(CC(C)C)C(=O)NC(Cc1ccccc1)C(N)=O (stereo not drawn) (Ac-Leu-Phe-NH2; configuration not given here),3.1
16,c1ccc(Cn2nnc3cnccc32)cc1,3.6
17,O=C(/C=C/c1ccccc1)c1ccccc1,-1.7
18,COc1ccc(C(=O)c2oc3ccc(Br)cc3c2NC(C)=O)cc1,0.3
19,N/C(=N\OC(=O)CCCOc1ccc(Cl)cc1Cl)c1ccccn1,4
